Source: PubChem BioAssay (Tox21)
Where “and” joins values, the source holds several entries; their conditions need not be identical. Identical values can stand only once. Results filed as inconclusive are left out. Calls of active or inactive are those of the source. Unless noted, calls follow the shape of the dose curve; as a rule, active = well fitted curve in the direction sought with a large enough effect in the repeat runs; inconclusive = weak or mixed curves; inactive = no such curve, though single readings can be large; an effect the other way counts as inactive or inconclusive.

Columns and labels:
[1] = qHTS assay to identify small molecule antagonists of the glucocorticoid receptor (GR) signaling pathway - cell viability counter screen (AID 720693); conditions: GR-bla HeLa viability, CellTiter-Glo luminescence, 18 h, with 5 nM dexamethasone present; series mostly up to 58.5 µM; also: nearly all actives have a fitted effect of over 55% in size
[2] = qHTS assay for identifying genotoxic compounds that show differential cytotoxicity against isogenic chicken DT40 cell lines with known DNA damage response pathways - wild type cell line (AID 743012); conditions: DT40 wild type chicken cells viability, CellTiter-Glo, 40 h; series mostly up to 68.4 µM; also: nearly all actives have a fitted effect of over 60% in size; also: potency is read from the fitted curve at half-maximal effect
How it was run: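 Viability of DNA repair-proficient chicken DT40 cells was assessed by CellTiter-Glo luminescence following 40 h compound exposure at 37 C/5% CO2.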

[3] = qHTS assay for identifying genotoxic compounds that show differential cytotoxicity against isogenic chicken DT40 cell lines with known DNA damage response pathways - Rev3 mutant cell line (AID 743014); conditions: chicken DT40 Rev3-/- viability, CellTiter-Glo, 40 h; series mostly up to 68.4 µM; also: nearly all actives have a fitted effect of over 55% in size; also: potency is read from the fitted curve at half-maximal effect
[4] = qHTS assay for identifying genotoxic compounds that show differential cytotoxicity against isogenic chicken DT40 cell lines with known DNA damage response pathways - Rad54/Ku70 mutant cell line (AID 743015); conditions: DT40 Rad54/Ku70 mutant viability, CellTiter-Glo, 40 h; series mostly up to 66.8 µM; also: nearly all actives have a fitted effect of over 60% in size; also: potency is read from the fitted curve at half-maximal effect
[5] = qHTS assay to identify small molecule antagonists of the androgen receptor (AR) signaling pathway - cell viability counter screen (AID 743033; also: nearly all actives have a fitted effect of over 45% in size; also: potency is read from the fitted curve at half-maximal effect); conditions: AR-bla HEK293 viability, CellTiter-Glo luminescence, 16 h; series mostly up to 58.5 µM
[6] = molecular target: Androgen receptor (Homo sapiens) (UniProt P10275); test: qHTS assay to identify small molecule antagonists of the androgen receptor (AR) signaling pathway (AID 743035; active = well fitted inhibition curve with a large enough effect in the signal ratio in the repeat runs, not every such curve was filed as active; the % refers to the signal ratio); conditions: HEK293 AR-UAS-bla, R1881-stimulated, beta-lactamase FRET, 16 h; series mostly up to 58.5 µM
Androgen receptor (Homo sapiens), sequence (P10275 whole entry, looked up): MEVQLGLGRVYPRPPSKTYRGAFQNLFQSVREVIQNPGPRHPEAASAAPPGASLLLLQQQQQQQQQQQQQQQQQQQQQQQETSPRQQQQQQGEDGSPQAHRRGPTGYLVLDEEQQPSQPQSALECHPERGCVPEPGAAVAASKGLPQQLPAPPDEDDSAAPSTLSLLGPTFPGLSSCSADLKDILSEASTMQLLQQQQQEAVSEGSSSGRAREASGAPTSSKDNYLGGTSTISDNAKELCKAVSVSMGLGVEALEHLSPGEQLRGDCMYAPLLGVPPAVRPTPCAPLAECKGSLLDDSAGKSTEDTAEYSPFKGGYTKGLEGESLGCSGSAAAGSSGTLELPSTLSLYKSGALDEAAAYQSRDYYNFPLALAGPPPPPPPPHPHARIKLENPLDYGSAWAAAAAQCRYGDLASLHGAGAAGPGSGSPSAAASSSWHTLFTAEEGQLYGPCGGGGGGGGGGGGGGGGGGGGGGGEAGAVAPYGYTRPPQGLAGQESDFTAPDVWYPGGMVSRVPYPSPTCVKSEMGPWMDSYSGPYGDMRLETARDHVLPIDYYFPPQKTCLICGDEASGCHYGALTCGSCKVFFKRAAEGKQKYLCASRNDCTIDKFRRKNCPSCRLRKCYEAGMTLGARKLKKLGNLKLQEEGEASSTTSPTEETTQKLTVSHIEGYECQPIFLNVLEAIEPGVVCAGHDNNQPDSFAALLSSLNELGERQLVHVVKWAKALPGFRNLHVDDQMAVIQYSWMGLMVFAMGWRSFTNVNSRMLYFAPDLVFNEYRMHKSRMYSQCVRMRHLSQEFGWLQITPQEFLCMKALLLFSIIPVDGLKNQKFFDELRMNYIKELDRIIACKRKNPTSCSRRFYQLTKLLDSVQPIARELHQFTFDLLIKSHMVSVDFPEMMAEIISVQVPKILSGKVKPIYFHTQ
How it was run: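 Reporter HEK293 cells were exposed to compounds and R1881 overnight (16 h, 37C); beta-lactamase activity was then quantified by FRET fluorescence.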

[7] = molecular target: Androgen receptor (Homo sapiens) (UniProt P10275); test: qHTS assay to identify small molecule agonists of the androgen receptor (AR) signaling pathway (AID 743036; active = well fitted activation curve with a large enough effect in the signal ratio in the repeat runs, with a control signal flat, not every such curve was filed as active; the % refers to the signal ratio); conditions: HEK293 AR-UAS-bla GripTite, beta-lactamase FRET ratio, 16 h; series mostly up to 62.4 µM
How it was run: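 Fluorescence from a beta-lactamase FRET substrate served as read-out in AR-UAS-bla GripTite HEK293 cells. Cells were treated with DMSO-dissolved compounds for 16 h at 37C, then with LiveBLAzer B/G substrate for 2 h at room temperature.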

[8] = molecular target: Androgen receptor (Homo sapiens) (UniProt P10275); test: qHTS assay to identify small molecule agonists of the androgen receptor (AR) signaling pathway using the MDA cell line (AID 743040; also: nearly all actives have a fitted effect of over 20% in size; also: potency is read from the fitted curve at half-maximal effect); conditions: MDA-kb2 AR-luc cells, MMTV luciferase, 16 h; series mostly up to 70.3 µM
How it was run: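 Stable MMTV-luciferase reporter in MDA-kb2 cells; note the promoter carries GR as well as AR response elements. 16 h compound treatment, 37C, 0% CO2; ONE-Glo luminescence endpoint.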

[9] = qHTS assay to identify small molecule antagonists of the androgen receptor (AR) signaling pathway using the MDA cell line - cell viability counter screen (AID 743041; also: nearly all actives have a fitted effect of over 45% in size; also: potency is read from the fitted curve at half-maximal effect); conditions: MDA-kb2 viability, CellTiter-Fluor, 16 h, cells co-treated with R1881 androgen agonist; series mostly up to 70.3 µM
How it was run: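 Using the breast carcinoma line MDA-kb2 AR-luc, test chemicals were co-incubated with R1881 for 16 h; CellTiter-Fluor reagent, added at 15.5 h, provided a fluorescence measure of live cells.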

[10] = molecular target: Androgen receptor (Homo sapiens) (UniProt P10275); test: qHTS assay to identify small molecule antagonists of the androgen receptor (AR) signaling pathway using the MDA cell line (AID 743042; also: nearly all actives have a fitted effect of over 55% in size); conditions: MDA-kb2 AR-luc, MMTV luciferase, R1881 antagonist, 16 h; series mostly up to 70.3 µM
How it was run: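 Antagonist mode: compounds plus R1881 agonist added to MDA-kb2 AR-luc cells, incubated 16 h at 37C. Luciferase reporter luminescence quantified, with multiplexed CellTiter-Fluor readout for cell viability.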

Measured: Potency

C[N+]1(CC2COC(c3ccccc3)(C3CCCCC3)O2)CCCCC1 (configuration not stated)
active: [2] 2.66 µM | [3] 3.76 µM | [4] 5.31 µM
inactive: [1] | [5]

CC(=O)NO
inactive: all assays above

N=c1ccn2c(n1)O[C@H]1[C@H](O)[C@@H](CO)O[C@H]12
inactive: [1] | [5] | [9]
active: [2] 211 nM and 193 nM | [3] 237 nM and 137 nM | [4] 266 nM and 172 nM

COS(=O)(=O)C(F)(F)F
inactive: [1]

CCOC(=O)COC(=O)c1cc(Oc2ccc(C(F)(F)F)cc2Cl)ccc1[N+](=O)[O-]
active: [2] 21.7 µM | [3] 12.2 µM | [4] 19.3 µM
not listed: [6]
inactive: all other assays above

CCCCC(CC)COC(=O)CCCCCCCCC(=O)OCC(CC)CCCC (configuration not stated)
inactive: [1] | [2] | [3] | [4] | [5] | [9]

CCn1cc(C(=O)O)c(=O)c2cnc(N3CCNCC3)nc21
inactive: [1] | [2] | [3] | [4] | [5] | [9]

COc1cc2nc(N(C)CCCNC(=O)C3CCCO3)nc(N)c2cc1OC (configuration not stated)
inactive: [1] | [2] | [3] | [4] | [5] | [9]

Nc1ccc(N)c2c1C(=O)c1ccccc1C2=O
active: [2] 17.2 µM | [3] 27.3 µM | [4] 7.7 µM
not listed: [6] | [9]
inactive: all other assays above

CCCCCC[C@@H](O)C/C=C\CCCCCCCC(=O)OC
inactive: all assays above

CCCn1cnc2c1c(=O)n(CCCCC(C)=O)c(=O)n2C
inactive: all assays above

O=C1[C@H]2CCCC[C@H]2C(=O)N1CCCCN1CCN(c2nsc3ccccc23)CC1
inactive: [1]
active: [2] 6.68 µM | [3] 5.96 µM | [4] 5.96 µM

C#Cc1cccc(Nc2ncnc3cc(OCCOC)c(OCCOC)cc23)c1
inactive: [1] | [5] | [9]
active: [2] 11.9 µM | [3] 21.1 µM | [4] 13.3 µM

NCc1ccccc1Sc1ccccc1CO
active: [2] 21.1 µM | [3] 5.96 µM | [4] 29.8 µM
inactive: all other assays above

O=C(O)CC(=O)C(=O)O
inactive: [1] | [2] | [3] | [4] | [5] | [9]

Cc1oc2c(NC(=O)c3c(Cl)cccc3Cl)cccc2c1C(C)(C)O
inactive: [1] | [5]
active: [2] 43.3 µM | [3] 27.3 µM | [4] 48.6 µM

CC(COCCO)OCCO (configuration not stated)
inactive: all assays above

NCCCN1CCOCC1
active: [9] 30.6 µM
not listed: [6]
inactive: all other assays above

NCC(=O)O
inactive: [1] | [2] | [3] | [4] | [5] | [9]

CC(C)OC(=O)C(C)N(C(=O)c1ccccc1)c1ccc(F)c(Cl)c1 (configuration not stated)
inactive: [1] | [5]
active: [2] 6.11 µM | [3] 6.86 µM | [4] 13.7 µM

C=C1[C@H]2CC[C@@H]3[C@H]2C(C)(C)CCC[C@]13C
inactive: [1] | [2] | [3] | [4] | [5] | [9]

COc1cc2c(cc1OC)C(C(C(=O)N(CCc1ccc(OC)c(OC)c1OC)CCc1ccc(OC)c(OC)c1OC)c1ccccc1)=NCC2 (configuration not stated)
inactive: [1] | [5] | [9]
active: [2] 6.68 µM | [3] 10.6 µM | [4] 11.9 µM

Nc1ccc(S(=O)(=O)Nc2ccccc2)cc1
inactive: [1] | [2] | [3] | [4] | [5] | [9]

CCCCNc1ccc(C(=O)OCCOCCOCCOCCOCCOCCOCCOCCOCCOC)cc1
inactive: [1] | [2] | [3] | [4] | [5] | [9]

O=C1c2ccccc2S(=O)(=O)N1CCCCN1CCN(c2ncccn2)CC1
inactive: [1] | [2] | [3] | [4] | [5] | [9]

C=CC(=O)OCCOCCOC(=O)C=C
inactive: [1]
active: [2] 9.73 µM | [3] 6.14 µM | [4] 9.73 µM | [5] 39.1 µM

C/C=C/C(=O)CC
inactive: [1] | [2] | [3] | [4] | [5] | [9]

CCO[C@H](Cc1ccc(OCCc2ccc(OS(C)(=O)=O)cc2)cc1)C(=O)O
inactive: all assays above

C/C(=C(\CCOP(=O)(O)O)SC(=O)c1ccccc1)N(C=O)Cc1cnc(C)nc1N
active: [8] 12.7 µM
not listed: [7]
inactive: all other assays above

CN(C)CCN(Cc1ccccc1)c1ccccn1
inactive: [1] | [2] | [3] | [4] | [5] | [9]

OCc1cc(C(O)CNCCCCCCOCCCCc2ccccc2)ccc1O (configuration not stated)
active: [2] 3.35 µM and 2.37 µM | [3] 5.96 µM and 4.73 µM | [4] 5.31 µM and 3.35 µM
inactive: [1]

CNC(=O)CN(CCN(CCN(CC(=O)[O-])CC(=O)NC)CC(=O)[O-])CC(=O)[O-].O.[Gd+3]
inactive: [1] | [2] | [3] | [4] | [5] | [9]

CN(C)c1ccc(C(c2ccccc2)c2ccc(N(C)C)cc2)cc1
active: [2] 6.86 µM | [3] 6.86 µM | [4] 8.63 µM
not listed: [6]
inactive: all other assays above

CC1(c2ccccc2)OC(C(=O)O)=CC1=O (configuration not stated)
inactive: [1] | [2] | [3] | [4] | [5] | [9]

CCC(C)(C)CC
inactive: [1]

CCCCO
inactive: [1] | [2] | [3] | [4] | [5] | [9]

O=C1CCCCCCCCCCCC(=O)OCCO1
active: [2] 54.5 µM | [3] 27.3 µM | [4] 27.3 µM
not listed: [6] | [7]
inactive: all other assays above

CCCCC/C=C\C/C=C\CCCCCCCC(=O)NC(C)c1ccccc1 (configuration not stated)
inactive: [1] | [2] | [3] | [4] | [5] | [9]

COC(C)(C)CCO
inactive: [1] | [2] | [3] | [4] | [5] | [9]

Nc1cc(C(=O)O)c(O)c(S(=O)(=O)O)c1
inactive: [1] | [2] | [3] | [4] | [5] | [9]

Cc1ncc(CO)c(C=O)c1O
inactive: [1] | [2] | [3] | [4] | [5] | [9]

C#C[C@]1(O)CC[C@H]2[C@@H]3CCc4cc(OC5CCCC5)ccc4[C@H]3CC[C@@]21C
active: [2] 1.68 µM | [3] 2.11 µM | [4] 5.31 µM
inactive: [1] | [5] | [9]

O=C(O)c1ccc(-n2nc(-c3ccccc3O)nc2-c2ccccc2O)cc1
active: [2] 13.3 µM | [3] 18.8 µM | [4] 18.8 µM
inactive: [1] | [5] | [9]

C[C@H](CCC(=O)O)[C@H]1CC[C@H]2[C@@H]3CC[C@@H]4C[C@H](O)CC[C@]4(C)[C@H]3C[C@H](O)[C@]12C
inactive: [1] | [2] | [3] | [4] | [5] | [9]

CC(CSC(=O)c1ccccc1)C(=O)N1C[C@@H](Sc2ccccc2)C[C@H]1C(=O)O (some centres not stated)
inactive: [1] | [2] | [3] | [4] | [5] | [9]

OC[C@H]1O[C@@H](OCCc2ccc(O)cc2)[C@H](O)[C@@H](O)[C@@H]1O
inactive: [1] | [2] | [3] | [4] | [5] | [9]

CC1CCC(=O)C1=O (configuration not stated)
inactive: [1] | [2] | [3] | [4] | [5] | [9]

COC(=O)c1ccc(I)cc1S(=O)(=O)NC(=O)Nc1nc(C)nc(OC)n1
inactive: [1] | [2] | [3] | [4] | [5] | [9]

CCOC(=O)C(F)(F)F
inactive: [1] | [2] | [4] | [5] | [9]
active: [3] 34.4 µM

CC/C=C\CCOC(=O)CC
inactive: [1] | [2] | [3] | [4] | [5] | [9]

Cc1[nH]c(C)c(Cl)c(=O)c1Cl
inactive: [1] | [2] | [3] | [4] | [5] | [9]

CCO[Si](CCCCl)(OCC)OCC
inactive: [1] | [2] | [3] | [4] | [5] | [9]

CCOC(=O)C1=C[C@]2(CC)CCCN3CCc4c(n1c1ccccc41)[C@@H]32
active: [2] 10.6 µM and 6.68 µM | [3] 10.6 µM and 9.44 µM | [4] 16.8 µM and 10.6 µM
inactive: [1] | [5] | [9]

COc1ccc(C(=O)c2ccc(OC)cc2O)c(O)c1
not listed: [6] | [7] | [8]
inactive: all other assays above
